Records with an inconclusive call do not appear. Active and inactive are the calls of the source. Rule for the calls, unless noted: active = hit-call score of the fitted dose curve at least 0.9, where 1 is the maximum; inconclusive = response in the unintended direction; inactive = score below 0.9.
What was measured:
[1] = molecular target: Transcription factor E2F1 (Homo sapiens) (UniProt Q01094); assay: ATG_E2F_CIS: Attagene CIS-FACTORIAL HepG2 Assay for human E2F Transcription Factor 1 (AID 2282935; active = hit-call score of the fitted dose curve at least 0.9, where 1 is the maximum; inactive = score below 0.9); details: HepG2 Attagene cis-reporter, E2F reporter RNA transcripts; actives raise or lower the signal
Summary of the method: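 Gain or loss of reporter transcript, fitted against DMSO, reflects E2F1-driven transcription. Transiently transfected HepG2 dosed 24 h before RNA isolation. Quantified by fluorescent RT-PCR products separated by capillary electrophoresis.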

[2] = ATG_GRE_CIS: Attagene CIS-FACTORIAL HepG2 Assay for human Glucocorticoid Response Elements (GRE) (AID 2282947; active = hit-call score of the fitted dose curve at least 0.9, where 1 is the maximum; inactive = score below 0.9); details: HepG2 GRE cis-reporter, Attagene multiplex mRNA; actives raise or lower the signal
Summary of the method: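 Reporter transcripts read by RT-PCR with capillary electrophoresis fluorescence after a 24 h chemical exposure of HepG2 cells transiently transfected with multiple cis-element reporter units. Gain or loss fitted against DMSO.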

[3] = ATG_PBREM_CIS: Attagene CIS-FACTORIAL HepG2 Assay for human Phenobarbital-responsive Enhancer Module (PBREM) (AID 2282955; active = hit-call score of the fitted dose curve at least 0.9, where 1 is the maximum; inactive = score below 0.9); details: HepG2 PBREM cis-reporter, Attagene multiplexed transcription; actives raise or lower the signal
Summary of the method: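 HepG2 cells transiently transfected with multiple cis-regulated reporter units measure endogenous transcription factor activity; 24 h compound exposure. Reporter mRNA quantified by RT-PCR, fluorescent labelling, HpaI digestion and capillary electrophoresis; bidirectional fit versus DMSO.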

[4] = ATG_RORE_CIS: Attagene CIS-FACTORIAL HepG2 Assay for human RAR-related Orphan Receptor Element (RORE) (AID 2282959; active = hit-call score of the fitted dose curve at least 0.9, where 1 is the maximum; inactive = score below 0.9); details: HepG2 Attagene cis-factorial RORE reporter, mRNA; actives raise or lower the signal
Summary of the method: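 HepG2 cells carrying transiently transfected cis-regulated reporter units; RORE-driven reporter mRNA quantified 24 h post-dosing by RT-PCR, 6-FAM primer extension, HpaI digestion and capillary electrophoresis. Bidirectional fit versus DMSO.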

[5] = molecular target: Glucocorticoid receptor (Homo sapiens) (UniProt P04150); assay: ATG_GR_TRANS: Attagene TRANS-FACTORIAL HepG2 Assay for human Glucocorticoid Receptor (GR) (AID 2282978); details: HepG2 Attagene TRANS GR reporter, mRNA transcription;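 note: activators score as hits since higher reporter transcript over DMSO is fitted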
Summary of the method: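 HepG2 cells transiently transfected with GAL4-UAS reporter units and exogenous GR-Gal4 chimera, dosed 24 h. Reporter mRNA by RT-PCR, FAM labeling, HpaI digest and capillary electrophoresis; gain-of-signal fit versus DMSO.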

[6] = molecular target: Bile acid receptor (Homo sapiens) (UniProt Q96RI1); assay: ATG_FXR_TRANS: Attagene TRANS-FACTORIAL HepG2 Assay for Farnesoid X Receptor (FXR) (AID 2282979); details: HepG2 Attagene TRANS FXR-GAL4 reporter transcription;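 note: hits raise reporter mRNA above DMSO so AC50 marks FXR activation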
Summary of the method: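 HepG2 cells were transiently transfected with GAL4-UAS reporters driven by chimeric NR-Gal4 proteins and dosed for 24 h. Reporter mRNA was quantified by RT-PCR, fluorescent labelling, HpaI digestion and capillary electrophoresis, with gain of signal scored versus DMSO.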

[7] = molecular target: Hepatocyte nuclear factor 4-alpha (Homo sapiens) (UniProt P41235); assay: ATG_HNF4a_TRANS: Attagene TRANS-FACTORIAL HepG2 Assay for human Hepatocyte Nuclear Factor 4 alpha (HNF4a) (AID 2282982); details: HepG2 HNF4a transactivation reporter, mRNA readout
Summary of the method: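 Activity of an exogenous HNF4a–Gal4 fusion scored as induced GAL4-UAS reporter transcripts after 24 h chemical exposure of transfected human HepG2 cells. Read-out via RT-PCR with 6-FAM labelling and capillary electrophoresis; rise over DMSO baseline.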

[8] = molecular target: human Peroxisome Proliferator-activated Receptor alpha (PPARa), PPARA (gene 5465) (UniProt Q07869); assay: ATG_PPARa_TRANS: Attagene TRANS-FACTORIAL HepG2 Assay for human Peroxisome Proliferator-activated Receptor alpha (PPARa) (AID 2283001);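 for AC50: potency for gain of reporter signal over DMSO so agonist or activator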
Summary of the method: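 Reporter transcripts quantified by RT-PCR plus capillary electrophoresis after 24 h treatment, fitted upward relative to DMSO. Cells: human HepG2 transiently carrying multiple GAL4-UAS reporter units driven by NR-Gal4 chimeras.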

[9] = molecular target: human Peroxisome Proliferator-activated Receptor delta (PPARd), PPARD (gene 5467) (UniProt Q03181); assay: ATG_PPARd_TRANS: Attagene TRANS-FACTORIAL HepG2 Assay for human Peroxisome Proliferator-activated Receptor delta (PPARd) (AID 2283002)
Summary of the method: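 Transient HepG2 transfection (multiple GAL4-UAS RTUs, chimeric receptor-Gal4); 24 h dosing; total RNA → oligo(dT) RT → PCR → 6-FAM primer extension → HpaI cut → CE. Positive direction vs DMSO.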

[10] = CCTE_Harrill_HTTr_CellCount_MCF7: CCTE's Cell Proliferation Assessment for the High-Throughput Transcriptomics (HTTr) Platform, Harrill Lab (AID 2284012);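 note: cells exposed to compound for six hours; intended direction is loss of nuclei count meaning fewer cells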
Summary of the method: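 Cell count from high-content imaging of Hoechst-labeled nuclei serves as viability/growth readout. Chemicals were applied to MCF-7 cells in eight concentrations for six hours, with fitting in both directions relative to DMSO.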

[11] = CCTE_Shafer_MEA_acute_per_network_burst_electrodes_number_mean: CCTE's Neural Acute Assay for Mean Number of Electrodes in a Network Burst, Shafer Lab (AID 2284021; active = hit-call score of the fitted dose curve at least 0.9, where 1 is the maximum; inactive = score below 0.9;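 note: curves fitted for decreases only so hits reduce electrodes per burst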)
Summary of the method: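 Rat primary cortical neurons on 48-well MEAs, DIV 13 or 15, were treated at 0.03-40 uM. Spikes were detected at 8x rms noise and recorded at 37 C. The mean electrodes per network burst in a 40 min exposure recording was expressed as percent change from a 40 min baseline.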

[12] = CCTE_Shafer_MEA_acute_network_burst_percentage: CCTE's Neural Acute Assay for Percentage of Network Bursts, Shafer Lab (AID 2284022; active = hit-call score of the fitted dose curve at least 0.9, where 1 is the maximum; inactive = score below 0.9;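 note: curves fitted for loss so actives lower network burst percentage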)
Summary of the method: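 Rat primary cortical neuron networks on 48-well MEA plates, DIV 13 or 15, treated acutely with compound (0.03-40 uM, at least three wells). Percent of spikes within network bursts compared between 40-min recordings before and during exposure at 37 C, expressed as percent change.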

[13] = CCTE_Shafer_MEA_acute_cross_correlation_area: CCTE's Neural Acute Assay for Area of Cross Correlation, Shafer Lab (AID 2284024; active = hit-call score of the fitted dose curve at least 0.9, where 1 is the maximum; inactive = score below 0.9;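 note: curves fitted for loss of cross-correlation area so actives lower synchrony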)
Summary of the method: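 Rat primary cortical neurons on 48-well MEA, DIV 13 or 15; compounds 0.03-40 uM. Baseline and post-exposure 40 min recordings at 37 C; percent change in area under pooled inter-electrode cross-correlation near zero lag, relative to DMSO.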

[14] = CCTE_Shafer_MEA_acute_cross_correlation_HWHM: CCTE's Neural Acute Assay for Cross Correlation at Half Width at Half Maximum, Shafer Lab (AID 2284026; active = hit-call score of the fitted dose curve at least 0.9, where 1 is the maximum; inactive = score below 0.9;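 note: percent change per well from pre-dose baseline in spike cross-correlogram half width; hits are a decrease in cross-correlogram half width relative to DMSO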)
Summary of the method: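 Rat primary cortical neurons on 48-well MEA plates; 40-min baseline and 40-min post-exposure recordings at 37 C on DIV 13 or 15, compounds 0.03-40 uM. Spikes detected at 8x rms noise; percent change in cross-correlogram HWHM per well vs baseline.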

[15] = CCTE_Shafer_MEA_acute_LDH: CCTE's Lactate Dehydrogenase Assay for Cytotoxicity in the Neural Acute Assay, Shafer Lab (AID 2284086);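 note: active means LDH release rises above DMSO vehicle level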
Summary of the method: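 LDH released during 40 min compound exposure of primary rat cortical cultures, quantified by absorbance at 490 nm in collected medium. Fitting direction positive versus DMSO vehicle.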

[16] = ATG_M_06_TRANS: Attagene TRANS-FACTORIAL HepG2 Assay for M06 Transcription Factor (Internal Marker) (AID 2282983); details: HepG2 Attagene TRANS M06 internal marker reporter
Summary of the method: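 mRNA levels of a reporter transcript, quantified as FAM fluorescence on capillary electrophoresis, served as readout. HepG2 cells expressing exogenous GAL4-chimera reporter constructs were exposed for 24 h. Gain of signal over DMSO was evaluated.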

[17] = ATG_NF_kB_CIS: Attagene CIS-FACTORIAL HepG2 Assay for human Nuclear Factor Kappa B (NF-kB) (AID 2282991; active = hit-call score of the fitted dose curve at least 0.9, where 1 is the maximum; inactive = score below 0.9); details: HepG2 Attagene cis-factorial NF-kB reporter mRNA; actives raise or lower the signal
Summary of the method: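 HepG2 cells transfected with cis-promoter-driven reporter units, so endogenous transcription factor activity is measured. Reporter mRNA quantified 24 h after dosing by RT-PCR and capillary electrophoresis, with bidirectional fitting against DMSO.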

[18] = ACEA_ER_AUC_viability: ACEA Biosciences xCELLigence Real-Time Cell Analysis on Estrogen Receptor Agonism for Viability (AID 2283782);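 note: hit means loss of impedance signal meaning reduced cell growth or viability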
Summary of the method: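 Viability endpoint: reduced impedance area under the curve relative to DMSO, recorded by real-time electrode sensing over ~80 h of continuous exposure. Duplicate plates of T47D in hormone-depleted medium; eight concentrations, 1:4 dilutions, 100 uM maximum.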

Measured: AC50

Sequence of human Peroxisome Proliferator-activated Receptor alpha (PPARa), PPARA (gene 5465) (Q07869 whole entry, looked up, the tested form may be a part): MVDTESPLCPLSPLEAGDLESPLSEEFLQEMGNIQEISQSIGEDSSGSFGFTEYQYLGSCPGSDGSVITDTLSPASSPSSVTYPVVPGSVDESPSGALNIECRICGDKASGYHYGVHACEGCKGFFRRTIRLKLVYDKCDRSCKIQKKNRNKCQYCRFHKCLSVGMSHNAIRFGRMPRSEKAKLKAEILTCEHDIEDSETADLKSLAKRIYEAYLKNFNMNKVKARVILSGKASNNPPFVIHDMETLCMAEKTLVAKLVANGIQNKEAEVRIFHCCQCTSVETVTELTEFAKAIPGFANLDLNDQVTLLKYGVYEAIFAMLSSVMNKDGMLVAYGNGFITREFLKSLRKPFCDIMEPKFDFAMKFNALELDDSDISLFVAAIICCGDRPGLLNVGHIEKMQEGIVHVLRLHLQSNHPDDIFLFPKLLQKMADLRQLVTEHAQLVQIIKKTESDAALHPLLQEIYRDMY
Sequence of Hepatocyte nuclear factor 4-alpha (Homo sapiens) (P41235 whole entry, looked up, the tested form may be a part): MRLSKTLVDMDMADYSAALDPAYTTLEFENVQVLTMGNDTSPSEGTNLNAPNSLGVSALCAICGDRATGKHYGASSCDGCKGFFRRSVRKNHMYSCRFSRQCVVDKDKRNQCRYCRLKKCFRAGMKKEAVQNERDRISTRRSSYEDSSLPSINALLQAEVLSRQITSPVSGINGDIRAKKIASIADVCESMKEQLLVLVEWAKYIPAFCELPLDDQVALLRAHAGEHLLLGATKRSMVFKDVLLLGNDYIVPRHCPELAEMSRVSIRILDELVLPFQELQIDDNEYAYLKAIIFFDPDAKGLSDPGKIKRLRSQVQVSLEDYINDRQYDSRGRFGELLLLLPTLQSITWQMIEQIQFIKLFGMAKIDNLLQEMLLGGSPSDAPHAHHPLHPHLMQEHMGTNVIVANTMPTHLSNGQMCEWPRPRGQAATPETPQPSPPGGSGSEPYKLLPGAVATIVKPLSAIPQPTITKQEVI
Sequence of Transcription factor E2F1 (Homo sapiens) (Q01094 whole entry, looked up): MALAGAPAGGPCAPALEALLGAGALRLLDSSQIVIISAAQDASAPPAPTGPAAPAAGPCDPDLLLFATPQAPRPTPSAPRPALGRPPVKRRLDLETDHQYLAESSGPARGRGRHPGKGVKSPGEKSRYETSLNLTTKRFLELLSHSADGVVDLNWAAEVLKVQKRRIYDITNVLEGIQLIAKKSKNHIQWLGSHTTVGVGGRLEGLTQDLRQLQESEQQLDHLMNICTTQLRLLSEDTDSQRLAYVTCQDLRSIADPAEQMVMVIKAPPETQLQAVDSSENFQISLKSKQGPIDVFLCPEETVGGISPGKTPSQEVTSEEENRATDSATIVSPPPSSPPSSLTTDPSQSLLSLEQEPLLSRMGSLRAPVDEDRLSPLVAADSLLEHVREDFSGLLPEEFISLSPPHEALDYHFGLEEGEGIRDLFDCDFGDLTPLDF
Sequence of Glucocorticoid receptor (Homo sapiens) (P04150 whole entry, looked up, the tested form may be a part): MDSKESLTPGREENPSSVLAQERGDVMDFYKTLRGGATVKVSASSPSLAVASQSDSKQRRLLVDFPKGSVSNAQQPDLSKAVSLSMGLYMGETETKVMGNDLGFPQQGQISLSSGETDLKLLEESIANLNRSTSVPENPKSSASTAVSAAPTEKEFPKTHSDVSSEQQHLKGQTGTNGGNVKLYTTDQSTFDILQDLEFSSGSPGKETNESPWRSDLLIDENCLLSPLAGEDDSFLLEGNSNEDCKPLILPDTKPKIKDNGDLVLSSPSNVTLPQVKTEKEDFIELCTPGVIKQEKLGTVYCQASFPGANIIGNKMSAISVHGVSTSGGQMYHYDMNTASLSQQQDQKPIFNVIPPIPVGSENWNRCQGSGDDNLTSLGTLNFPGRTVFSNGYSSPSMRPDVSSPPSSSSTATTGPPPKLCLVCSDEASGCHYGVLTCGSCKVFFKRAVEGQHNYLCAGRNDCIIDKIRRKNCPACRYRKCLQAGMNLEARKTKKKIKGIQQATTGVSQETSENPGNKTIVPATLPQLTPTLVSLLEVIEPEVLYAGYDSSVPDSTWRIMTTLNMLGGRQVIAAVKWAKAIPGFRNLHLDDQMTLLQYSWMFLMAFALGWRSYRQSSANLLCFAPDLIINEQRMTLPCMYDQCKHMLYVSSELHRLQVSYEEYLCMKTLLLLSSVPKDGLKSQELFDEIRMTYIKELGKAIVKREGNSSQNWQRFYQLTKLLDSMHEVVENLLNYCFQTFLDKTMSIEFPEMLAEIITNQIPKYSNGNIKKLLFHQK
Sequence of Bile acid receptor (Homo sapiens) (Q96RI1 whole entry, looked up, the tested form may be a part): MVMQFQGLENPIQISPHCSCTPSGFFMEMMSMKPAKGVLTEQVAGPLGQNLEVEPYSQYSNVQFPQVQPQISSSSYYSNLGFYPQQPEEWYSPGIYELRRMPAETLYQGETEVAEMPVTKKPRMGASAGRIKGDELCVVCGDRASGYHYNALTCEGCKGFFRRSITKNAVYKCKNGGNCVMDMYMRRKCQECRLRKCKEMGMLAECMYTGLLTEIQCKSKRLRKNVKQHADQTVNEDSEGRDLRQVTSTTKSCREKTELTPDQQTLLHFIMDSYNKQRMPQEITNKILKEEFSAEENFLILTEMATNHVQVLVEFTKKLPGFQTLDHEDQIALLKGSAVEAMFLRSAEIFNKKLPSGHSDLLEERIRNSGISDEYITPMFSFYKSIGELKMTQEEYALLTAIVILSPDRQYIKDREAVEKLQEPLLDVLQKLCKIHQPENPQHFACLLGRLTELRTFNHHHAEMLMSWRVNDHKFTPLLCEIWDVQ
Sequence of human Peroxisome Proliferator-activated Receptor delta (PPARd), PPARD (gene 5467) (Q03181 whole entry, looked up, the tested form may be a part): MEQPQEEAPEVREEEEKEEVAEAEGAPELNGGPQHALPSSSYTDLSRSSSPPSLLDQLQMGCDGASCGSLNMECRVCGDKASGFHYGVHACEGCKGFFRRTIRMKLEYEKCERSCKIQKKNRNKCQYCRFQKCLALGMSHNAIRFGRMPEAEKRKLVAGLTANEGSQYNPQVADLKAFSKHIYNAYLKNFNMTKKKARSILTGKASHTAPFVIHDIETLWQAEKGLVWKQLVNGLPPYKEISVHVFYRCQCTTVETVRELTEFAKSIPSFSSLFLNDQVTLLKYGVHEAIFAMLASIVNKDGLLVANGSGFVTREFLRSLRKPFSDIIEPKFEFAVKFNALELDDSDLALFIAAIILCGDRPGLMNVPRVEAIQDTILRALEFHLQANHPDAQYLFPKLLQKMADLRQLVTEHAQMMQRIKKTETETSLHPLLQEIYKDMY

CCCc1c(OCCCCc2nn[nH]n2)ccc(C(C)=O)c1O
inactive: [1] | [2] | [3] | [5] | [6] | [7] | [9] | [10]
active: [4] 33.2 µM | [8] 27.7 µM

O=[N+]([O-])c1cc(S(=O)(=O)Nc2ccccc2)ccc1Nc1ccccc1
active: [14] 20.9 µM
inactive: [11] | [12] | [13] | [15]

CCCCn1cc[n+](C)c1
inactive: [4] | [7]

CC/C=C\CC1=C(C)CCC1=O
inactive: [3] | [4] | [7] | [8]

CCO[Si](OCC)(OCC)c1ccccc1
inactive: [1] | [2] | [4] | [5] | [16] | [8]

COc1ccccc1OCC(O)CO (stereo not given)
inactive: [1] | [4] | [7] | [17] | [8] | [9] | [18]

COc1ccc2ccccc2c1
inactive: [2] | [4] | [5] | [6] | [16] | [8]

— PubChem BioAssay (EPA / NIEHS)
